Results taken from PubChem BioAssay AID689 (Sanford-Burnham Center for Chemical Genomics, 2007).
Screen size: about 62,000 compounds; about 80 (0.1%) were called active. How the calls were made is not given here. Not all results are given here. Entries with a potency or affinity are not part of this list.

These molecules were tested against Ephrin type-A receptor 4 (Mus musculus) (UniProt Q03137) (assay: EphA4 ligand-binding antagonists – biochemical, colorimetric, mouse EphA4, primary screen (AID 689)). Conditions: EphA4-AP binding to KYL peptide, pNPP A405, at 10 µM, active compounds read high.
Chain of Ephrin type-A receptor 4 (Mus musculus) (Q03137 whole entry, looked up): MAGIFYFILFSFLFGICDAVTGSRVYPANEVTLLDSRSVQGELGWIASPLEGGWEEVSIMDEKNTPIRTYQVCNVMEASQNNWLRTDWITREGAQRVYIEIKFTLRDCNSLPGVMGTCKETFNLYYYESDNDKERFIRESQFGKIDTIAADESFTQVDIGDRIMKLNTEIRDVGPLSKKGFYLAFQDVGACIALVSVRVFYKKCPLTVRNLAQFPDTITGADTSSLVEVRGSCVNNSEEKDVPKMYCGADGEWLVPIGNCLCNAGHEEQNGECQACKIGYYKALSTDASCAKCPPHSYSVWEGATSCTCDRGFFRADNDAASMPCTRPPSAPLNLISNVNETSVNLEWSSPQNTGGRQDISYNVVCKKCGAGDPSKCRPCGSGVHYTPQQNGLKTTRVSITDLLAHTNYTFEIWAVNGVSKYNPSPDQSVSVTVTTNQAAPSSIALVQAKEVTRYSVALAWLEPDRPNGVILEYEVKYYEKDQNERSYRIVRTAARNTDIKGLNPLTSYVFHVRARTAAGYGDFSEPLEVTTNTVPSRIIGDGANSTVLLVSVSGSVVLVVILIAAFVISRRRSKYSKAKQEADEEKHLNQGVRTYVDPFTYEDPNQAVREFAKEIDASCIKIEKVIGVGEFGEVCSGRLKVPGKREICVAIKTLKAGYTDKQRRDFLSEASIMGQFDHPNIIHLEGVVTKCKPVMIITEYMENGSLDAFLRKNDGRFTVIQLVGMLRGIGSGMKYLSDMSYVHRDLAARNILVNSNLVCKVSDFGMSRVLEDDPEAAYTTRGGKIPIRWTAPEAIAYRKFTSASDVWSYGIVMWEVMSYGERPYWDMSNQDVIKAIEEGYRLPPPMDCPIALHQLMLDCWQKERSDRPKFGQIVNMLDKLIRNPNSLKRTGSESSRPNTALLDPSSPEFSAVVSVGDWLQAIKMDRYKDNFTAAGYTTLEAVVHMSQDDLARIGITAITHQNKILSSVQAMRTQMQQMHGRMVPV

inhibition, inactive:
CCCOc1nc2c(c(=O)n(C)c(=O)n2C)n1CCC -3.5%, CC(=O)c1c(C)n(-c2ccccc2)c2ccc(OCC(O)CN3CCOCC3)cc12 (stereo unspecified) -25.3%, Cn1c(=O)n(C)c2cc(S(=O)(=O)NCc3ccco3)ccc21 -8%, N#CC(c1ccc(O)cc1)N1CCCCC1 (stereo unspecified) 0.9%, Cc1ccc(NC(=O)N2CCC(C(=O)NCC(C)C)CC2)cc1 -0.8%, CC(C)OCCCNC(=O)C1CCC(=O)N1C(C)C (stereo unspecified) -3.7%, COc1ccc(S(=O)(=O)Nc2ccc(NS(=O)(=O)c3ccc(OC)cc3)c3ccccc23)cc1 -1.5% [this sample at 5 µg/mL], CCc1ccc(S(=O)(=O)Nc2cc(Br)c(O)c3ccccc23)cc1 2.2% [this sample at 5 µg/mL], Cc1ccc(S(=O)(=O)Oc2cccc(N3C(=O)C4CC=CCC4C3=O)c2)cc1 (stereo unspecified) -10.4%, CCN(CC(=O)Nc1ccc2c(c1)OCCO2)c1ccc(S(=O)(=O)N2CCOCC2)cn1 -6.5%, O=C(Cc1cccs1)N1CCN(c2cccc(Cl)c2)CC1 11.4% [this sample at 5 µg/mL], COc1cccc(C2CC(=O)N3CN(c4ccccc4F)CSC3=C2C#N)c1 (stereo unspecified) 12.3%, COc1ccc(C2CC(=O)N3CN(c4ccccc4F)CSC3=C2C#N)cc1OC (stereo unspecified) -4.9%, CCOC(=O)c1c(NC(=S)Nc2ccccc2)sc2c1CCN(CC)C2 0.4%, CCOC(=O)c1c(NC(=S)Nc2ccccc2)sc2c1CCCCC2 1.6%, Cc1ccc2[nH]c(=O)c(CN(CCCN3CCOCC3)C(=O)NC3CCCCC3)cc2c1 -12%, COc1ccccc1Cc1noc(C(C)(C)NC(=O)c2ccccc2)n1 9%, CN(C)CCCNC(=O)CC(c1ccc(F)cc1)c1ccco1 (stereo unspecified) -15.3%, CCOC(=O)C1=C(c2ccccc2)N=c2s/c(=C\c3ccc(O)c(OC)c3)c(=O)n2C1c1ccc(OC)cc1 (stereo unspecified) 7.7% [this sample at 5 µg/mL], CCOC(=O)C1=C(c2ccccc2)N=c2s/c(=C\c3ccc(O)cc3)c(=O)n2C1c1cccs1 (stereo unspecified) 23.9%, O=C(O)CCC(=O)NCCn1c(-c2ccccc2)csc1=Nc1ccccc1 -2.4%, O=C1/C(=C\c2cccnc2)SC(=S)N1C1CCS(=O)(=O)C1 (stereo unspecified) 1.1%, CCOc1ccc(-c2nn(-c3ccccc3)cc2/C=C2\SC(=S)N(CCOC)C2=O)cc1 24.2% [this sample at 5 µg/mL], Nc1ccc(N(c2ccccc2)c2ccc(N)cc2)cc1 5.1%, CCN(Cc1ccccc1)C(=O)c1ccc([N+](=O)[O-])cc1 1.5% [this sample at 5 µg/mL], CCOc1ccc(S(=O)(=O)N(CC(=O)Nc2ccccc2C)c2ccc(C)cc2)cc1 2% [this sample at 5 µg/mL], Cc1cccc2sc(NC(=O)c3ccc(Cl)s3)nc12 -3.3%, Cc1cccc2sc(NC(=O)c3ccccc3C(=O)O)nc12 -11.2% [this sample at 5 µg/mL], CCOC(=O)C(O)(CCC(O)(C(=O)OCC)C(=O)OCC)C(=O)OCC -4.3%, O=C1CCC(C23CC4CC(CC(C4)C2)C3)=NN1 -8.4% [this sample at 5 µg/mL], Cc1nc(-c2ccc(O)c(O)c2)cs1 1.8%, Oc1ccc(-c2cn3c(n2)SCC3)cc1 4.1%, Cc1onc(-c2ccccc2Cl)c1C(=O)Nc1ccc(N2CCOCC2)cc1 1.6%, O=C1c2nc3ccccn3c2C(=O)N1Cc1ccccc1 6.8%, Cc1ccc(N(CC(=O)N/N=C/c2ccco2)S(=O)(=O)c2ccccc2)cc1 15.6%, CCOc1ccc(S(=O)(=O)N(CC(=O)O)c2ccccc2)cc1 0.2%, Cc1ccc(-c2nc3ncccc3o2)cc1NC(=O)COc1ccccc1 4.8%, CCOC(=O)c1cnc2c(OC)cccc2c1N1CCN(c2ccccc2OC)CC1 3.2%, O=[N+]([O-])/C=C/c1cn(Cc2ccc(F)cc2)c2ccccc12 30.9%, Cc1cccc(Cn2cc(/C=C/[N+](=O)[O-])c3ccccc32)c1 40.7%, Cc1ccc(NC(=O)N2Cc3ccccc3CC2C(=O)NC(C)(C)C)cc1 (stereo unspecified) 1%, CNc1ccc(Br)cc(C(=O)/C=C/c2ccc3c(c2)OCO3)c1=O 32.2%, O=C(/C=C/c1ccc2c(c1)OCO2)c1ccc(Br)cc1 3.2% [this sample at 5 µg/mL], CCOC(=O)c1sc(NC(NC(=O)c2ccco2)(C(=O)OC)C(F)(F)F)nc1C (stereo unspecified) 4.3%, CCN1/C(=C/c2ccc3ccccc3[n+]2CC)C=Cc2ccccc21 2%, CCN1/C(=C/C(C)=O)Sc2ccccc21 -0.8% [this sample at 5 µg/mL], Cn1c(=O)[nH]c(=O)c2c1nc(CN1CCN(c3cccc(Cl)c3)CC1)n2CCN1CCOCC1 8.6%, O=C(c1sc2ccccc2c1Cl)N(Cc1ccco1)C1CCS(=O)(=O)C1 (stereo unspecified) -4.2%, COc1ccccc1C1C(C(N)=O)=C(C)Nc2nc(-c3ccccc3Cl)nn21 (stereo unspecified) -24.8%, Cc1cc(/C=C2\SC(=S)NC2=O)c(C)n1C1CC1 9.1%, Cc1cc(C=C2C(=O)N(C)C(=O)N(C)C2=O)c(C)n1C 3.4% [this sample at 5 µg/mL], O=C(c1ccccc1)N1CCN(C(=O)C23CC4CC(CC(C4)C2)C3)CC1 -9.8%, O=C1c2ccccc2NC(c2ccc(Cl)c(Cl)c2)N1Cc1ccccc1 (stereo unspecified) 7.9% [this sample at 5 µg/mL], Cc1ccc(C)c(S(=O)(=O)Nc2ccccc2)c1 5.9% [this sample at 5 µg/mL], CCOc1cc(C(=S)N2CCOCC2)ccc1OS(=O)(=O)c1ccc(NC(C)=O)cc1 -6.9%, Cc1cccc(C)c1NC(=O)CSc1nnc(-c2ccoc2C)n1C -4.3%, Cc1occc1-c1nnc(SCC(=O)c2c[nH]c3ccccc23)n1C 0.9%, Cn1c(SCC(=O)NC2CCCC2)nc2cccnc21 -0.5%, Cc1c(C(=O)NCCc2ccccc2)oc2ccc(S(=O)(=O)N3CCC4(CC3)OCCO4)cc12 -4.2%, COc1ccc(CNC(=O)c2ccc(S(=O)(=O)N3CCCC3)cc2)cc1OC -5.4%, Cc1cc2cc(CNC(=O)C3CC3)ccc2n1C -5.8%, COc1ccccc1NC(=O)Cc1csc(N)n1 3.7%, CCCCN(CCCC)c1nc2ccccc2nc1C(C#N)C(=O)NCCCOC (stereo unspecified) 13.6%, CCCCN(C)C/C(O)=C(\C#N)c1nc(-c2ccccc2)cs1 -4.9%, Cc1c(NC(=O)c2ccc(CSc3ccc(Cl)cc3)cc2)c(=O)n(-c2ccccc2)n1C -7.2% [this sample at 5 µg/mL], Cc1ccc2c3c1C(=O)C(=O)N3C(C)(C)CC2C (stereo unspecified) -4.8%, O=C(COc1ccc(Cl)cc1)N(c1ccccc1)c1ccccc1 5.1% [this sample at 5 µg/mL], Cc1cccc(OCC(=O)N/N=C/c2cn[nH]c2-c2ccc(Cl)c(Cl)c2)c1 -6.5%, CCOC(=O)c1c(C)nc2c(c1-c1ccccc1)C(=O)c1ccccc1-2 -4.1%, CCOC(=O)c1ccc(COC(=O)c2ccc3c(c2)-c2ccccc2C3=O)cc1 -10.7%, CC(CCc1ccccc1)NC(=O)c1cncc(Br)c1 (stereo unspecified) 1.4%, CCOC(=O)c1c(C)oc2c1c(C=NCC1CCCO1)c(O)c1ccccc12 (stereo unspecified) -5.6%, CCOC(=O)c1c(C)oc2c1c1c(c3ccccc32)OCN(Cc2ccccn2)C1 4.9%, Cn1c(NCc2c[nH]c3ccccc23)nc2ccccc21 -8.4%, CCOC(=O)c1csc(NC(=O)CSc2nnnn2CC)n1 -8.3%, Cc1ccc(S(=O)(=O)N2CCSC2c2ccco2)cc1 (stereo unspecified) -2%, CCOCCCn1c(SCC(=O)NCc2ccco2)nc2c(sc3ccccc32)c1=O 7.8%, Oc1c(C(Nc2ccccn2)c2ccccn2)ccc2cccnc12 (stereo unspecified) 6.9%, Cc1ccc2ccc(C(Nc3ccccn3)c3ccccc3)c(O)c2n1 (stereo unspecified) 18.4%, CC(=NCCc1ccccc1)C1=C(O)CCC1=O -2.3%, COc1ccccc1NC(=O)CSc1nnc(-c2ccco2)n1Cc1ccco1 -25.5%, COc1cccc(-c2nnc3sc(-c4ccccn4)nn23)c1 -6.2%, Cn1c(=O)oc2cc(S(=O)(=O)N3CCN(c4cccc(Cl)c4)CC3)ccc21 -5.3%, O=C1/C(=C/c2ccc(I)o2)SC(=S)N1Cc1ccccc1 -12.6% [this sample at 5 µg/mL], Cc1ccc(/C=C2\SC(=S)N(Cc3ccccc3)C2=O)o1 -10.8%, CC1(C)CC(NC(=O)c2coc(=O)c(Br)c2)CC(C)(C)N1 -9.8%, O=C(c1coc(=O)c(Br)c1)N1CCCc2ccccc21 21.7%, O=C(CSCc1ccccc1Cl)NNC(=S)Nc1ccccc1 -12.3%, CCOc1cc(/C=C2\SC(=S)N(Nc3ccccc3)C2=O)ccc1O 16.9%, COc1cc(/C=C2\SC(=S)N(Nc3ncc(C(F)(F)F)cc3Cl)C2=O)ccc1O 46.2%, O=C1/C(=C/c2ccc(F)cc2)SC(=S)N1Nc1ncc(C(F)(F)F)cc1Cl -6.5%, COc1cc(/C=C2/SC(=S)N(CC(=O)Nc3cccc(C(=O)O)c3)C2=O)cc(OC)c1OC -3.5% [this sample at 5 µg/mL], CC(=O)NCCNC(=O)[C@H](Cc1ccccc1)NC(=O)c1cccs1 -9%, CC1CC(C)CN(CC(C)(C)NS(=O)(=O)c2ccc(Cl)cc2)C1 (stereo unspecified) -13.3%, CC(C)C1Cc2c(C#N)c(N)n(C)c(=S)c2CO1 (stereo unspecified) -8%, CCC1(C)Cc2c(C#N)c(N)sc(=S)c2CO1 (stereo unspecified) 44.1%, O=C1NC(=S)N(c2ccc(F)cc2)C(=O)C1=Cc1ccc([N+](=O)[O-])s1 31.5% [this sample at 5 µg/mL], O=C(O)CSc1nnc(-c2ccccc2)o1 -16.7%, CCSc1nnc(-c2ccncc2)o1 -3%, COC(=O)c1cccnc1NC(=S)NNC(=O)c1ccncc1 1.4%, O=C1N=C(c2ccccc2)S/C1=C\c1cccs1 5.5%, CC1=NN(c2ccc(Br)cc2)C(=O)/C1=C/c1cccs1 -1.8%, CCCCC(=O)Nc1cccc(NC(=O)c2ccc(Br)cc2)c1 -0.2%, Cc1cc(C)c2nc(N3CCCN(C(=O)c4cnccn4)CC3)c(C#N)cc2c1 11.5%, Cc1cc(C)c2nc(N3CCN(C)CC3)c(C#N)cc2c1 8.1%, Cc1ccc(N2CCCn3c2nc2c3c(=O)n(CCN3CCOCC3)c(=O)n2C)cc1 -11%, N=c1oc2ccccc2cc1-c1nc2ccccc2c(=O)[nH]1 5.9%, O=C(/C=C/c1ccc(OCc2ccccc2)cc1)c1ccc(Br)cc1 -5.6% [this sample at 5 µg/mL], O=C(/C=C/c1ccc(OCc2ccccc2)cc1)c1cccc(Br)c1 14.7% [this sample at 5 µg/mL], CC(C)(C)C1=C(C#N)C(c2ccc3c(c2)OCO3)C(C#N)=C(N)O1 (stereo unspecified) 5%, CCC1=NN2C(=N)/C(=C/c3ccc(OCc4ccccc4)cc3)C(=O)N=C2S1 0.6% [this sample at 5 µg/mL]
